Measured values from PubChem BioAssay (NCI).
About 83,000 compounds went through this panel and 20% of them were active in at least one assay; those are over-represented in the sample as a whole.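 Values shown are percent growth following 48 h exposure of cells in 96-well plates to a single concentration of compound; below 10 was considered active.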 Active and inactive are the calls of the source.

How the values were obtained:
Assay in all cases: NCI-60 one-dose screen, 48 h (100 = growth as untreated, 0 = no growth, -100 = all killed)
NCI-H23 lung = settings: 10 µM unless noted
NCI-H226 lung = settings: 10 µM unless noted
NCI-H322M lung = settings: 10 µM unless noted
HOP-62 NSCLC = settings: 10 µM unless noted
NCI-H460 lung = settings: 10 µM unless noted
HOP-92 NSCLC = settings: 10 µM unless noted
NCI-H522 lung = settings: 10 µM unless noted
A549/ATCC NSCLC = settings: 10 µM unless noted
786-0 renal = settings: 10 µM unless noted
COLO 205 colon = settings: 10 µM unless noted
DU-145 prostate = settings: 10 µM unless noted
K-562 leukemia = settings: 10 µM unless noted
MALME-3M melanoma = settings: 10 µM unless noted
MDA-MB-231 breast = settings: 10 µM unless noted
RXF 393 renal = settings: 10 µM unless noted
SF-268 CNS = settings: 10 µM unless noted
SF-295 CNS = settings: 10 µM unless noted
SF-539 CNS = settings: 10 µM unless noted
UACC-257 melanoma = settings: 10 µM
M14 melanoma = settings: 10 µM unless noted

Measured: growth

O=C(Nc1ccc(-c2nc(-c3cccc(O)c3)c(-c3ccnc(Br)c3)[nH]2)cc1)c1ccccc1
active: HOP-62 NSCLC 2.99% | HOP-92 NSCLC 6.58% | 786-0 renal -10.2% | K-562 leukemia 1.18% | RXF 393 renal -37.1% | SF-295 CNS -56.4%
inactive: NCI-H23 lung 10.5% | NCI-H226 lung 51.4% | NCI-H322M lung 37.3% | NCI-H460 lung 11.1% | NCI-H522 lung 11.3% | A549/ATCC NSCLC 25.9% | COLO 205 colon 21% | DU-145 prostate 35.5% | MALME-3M melanoma 16.9% | MDA-MB-231 breast 30.2% | SF-268 CNS 29.2% | SF-539 CNS 16.6% | UACC-257 melanoma 45.8% | M14 melanoma 22.6%

CCN1C(=O)N(CC)C2SC(N/N=C/c3ccc(F)cc3)=NC21 (stereo not given)
active: NCI-H460 lung 4.72% | HOP-92 NSCLC -0.0922% | NCI-H522 lung -32.8% | COLO 205 colon -49.1% | SF-539 CNS -4.01%
inactive: NCI-H23 lung 29.6% | NCI-H226 lung 48.1% | NCI-H322M lung 55.2% | HOP-62 NSCLC 33% | A549/ATCC NSCLC 26.4% | 786-0 renal 30.3% | DU-145 prostate 16% | K-562 leukemia 14.2% | MALME-3M melanoma 54.7% | MDA-MB-231 breast 32.4% | RXF 393 renal 47.3% | SF-268 CNS 42.4% | SF-295 CNS 12.1% | UACC-257 melanoma 57.8% | M14 melanoma 14.6%

O=C1/C(=C/c2ccccc2[N+](=O)[O-])Oc2ccc(O)cc21
inactive: NCI-H23 lung 43.7% | NCI-H226 lung 78.6% | NCI-H322M lung 79.8% | HOP-62 NSCLC 78.3% | NCI-H460 lung 72.3% | HOP-92 NSCLC 80% | A549/ATCC NSCLC 84.8% | 786-0 renal 46.3% | COLO 205 colon 20.2% | DU-145 prostate 29.8% | MALME-3M melanoma 47.8% | MDA-MB-231 breast 30.2% | RXF 393 renal 12.3% | SF-268 CNS 78.5% | SF-295 CNS 88.9% | SF-539 CNS 15.2% | UACC-257 melanoma 60.3% | M14 melanoma 54.9%
active: NCI-H522 lung -5.14% | K-562 leukemia 4.21%

C#CCOc1ccc(C(Nc2ccc(OC)cc2)c2nnnn2C2CCCCC2)cc1 (stereo not given)
inactive: NCI-H23 lung 99.8% | NCI-H226 lung 101% | NCI-H322M lung 97.3% | HOP-62 NSCLC 98.9% | NCI-H460 lung 103% | HOP-92 NSCLC 93.9% | NCI-H522 lung 89.3% | A549/ATCC NSCLC 92.2% | 786-0 renal 95.5% | COLO 205 colon 106% | DU-145 prostate 109% | K-562 leukemia 94.4% | MALME-3M melanoma 98.5% | MDA-MB-231 breast 86.6% | RXF 393 renal 114% | SF-268 CNS 102% | SF-295 CNS 100% | SF-539 CNS 104% | UACC-257 melanoma 102% | M14 melanoma 97.2%

NC(=O)c1c(NC(=O)c2cccc(OC(F)(F)F)c2)sc2c1CCC(=O)C2
inactive: NCI-H23 lung 25.8% | NCI-H226 lung 80.1% | NCI-H322M lung 110% | HOP-62 NSCLC 102% | NCI-H460 lung 96.6% | HOP-92 NSCLC 71.6% | NCI-H522 lung 20.6% | A549/ATCC NSCLC 74.7% | 786-0 renal 89.4% | COLO 205 colon 85.7% | DU-145 prostate 107% | K-562 leukemia 13.5% | MALME-3M melanoma 81.3% | MDA-MB-231 breast 63.3% | RXF 393 renal 36.4% | SF-268 CNS 55.7% | SF-295 CNS 46.1% | SF-539 CNS 25.7% | UACC-257 melanoma 81.8% | M14 melanoma 37.6%

COC[C@]12CC[C@@H](C)[C@H](C)[C@H]1C1=CC[C@@H]3[C@@]4(C)CCCNC(C)(C)[C@@H]4CC[C@@]3(C)[C@]1(C)CC2
active: NCI-H460 lung -42.3% | NCI-H522 lung -31.9% | COLO 205 colon -52.4% | K-562 leukemia 0.992% | MALME-3M melanoma -36.7% | SF-295 CNS -74.2% | M14 melanoma -48.3%
inactive: NCI-H23 lung 52.1% | NCI-H226 lung 58% | NCI-H322M lung 64.6% | HOP-62 NSCLC 40% | HOP-92 NSCLC 48.3% | A549/ATCC NSCLC 20.8% | 786-0 renal 21.1% | DU-145 prostate 12.8% | MDA-MB-231 breast 51.2% | RXF 393 renal 56.2% | SF-268 CNS 70.2% | SF-539 CNS 26.3% | UACC-257 melanoma 20.3%

CCNC(=O)Oc1ccc(/C(=C(/C)c2ccc(Cl)cc2)c2ccc(OCCN3CCCC3)cc2)cc1
inactive: NCI-H23 lung 87.5% | NCI-H226 lung 95.8% | NCI-H322M lung 93.3% | HOP-62 NSCLC 97% | NCI-H460 lung 80.6% | HOP-92 NSCLC 83.2% | NCI-H522 lung 96.8% | A549/ATCC NSCLC 73% | 786-0 renal 71.4% | COLO 205 colon 88.8% | DU-145 prostate 102% | K-562 leukemia 13.5% | MALME-3M melanoma 63.6% | MDA-MB-231 breast 88.5% | RXF 393 renal 66.9% | SF-268 CNS 90.5% | SF-295 CNS 96.8% | SF-539 CNS 76.4% | UACC-257 melanoma 81.1% | M14 melanoma 68%

CCc1ccc(NC(=O)N[C@@H](Cc2cccc(C)c2)C(=O)N[C@@H]2C(=O)N3CCC[C@H]3C(=O)N3CCCC[C@H]3C(=O)N[C@@H](CO)C(=O)N3C[C@H](C)C[C@H]3C(=O)O[C@H]2C)c(F)c1
active: NCI-H226 lung -4.68% | HOP-92 NSCLC -0.374% | COLO 205 colon -36% | RXF 393 renal -9.15%
inactive: NCI-H23 lung 34.4% | NCI-H322M lung 49.9% | HOP-62 NSCLC 30.5% | NCI-H460 lung 12.5% | NCI-H522 lung 21% | A549/ATCC NSCLC 27.9% | 786-0 renal 40.8% | DU-145 prostate 25.3% | K-562 leukemia 27% | MALME-3M melanoma 37.3% | MDA-MB-231 breast 33.9% | SF-268 CNS 30.1% | SF-295 CNS 12.8% | SF-539 CNS 37.5% | UACC-257 melanoma 15% | M14 melanoma 23.7%

c1ccc(-c2n(Cc3ccc4ccccc4c3)c3c4ccccc4c4ccccc4c3[n+]2Cc2ccc3ccccc3c2)cc1
active: NCI-H23 lung -79.9% | NCI-H226 lung -74% | NCI-H322M lung -80.1% | HOP-62 NSCLC -69.2% | NCI-H460 lung -62.9% | HOP-92 NSCLC -77% | NCI-H522 lung -74.9% | A549/ATCC NSCLC -69.2% | 786-0 renal -67% | COLO 205 colon -59.5% | DU-145 prostate -94.4% | K-562 leukemia -45% | MALME-3M melanoma -81.4% | MDA-MB-231 breast -79% | RXF 393 renal -83.2% | SF-268 CNS -63.6% | SF-295 CNS -87.1% | SF-539 CNS -81.8% | UACC-257 melanoma -38.2% | M14 melanoma -64.6%

O=C1NC(=O)c2c1c1c3ccccc3ccc1c1[nH]c3ccccc3c21
inactive: NCI-H23 lung 15.8% | NCI-H226 lung 12.2% | NCI-H322M lung 19.4% | HOP-92 NSCLC 35.9% | NCI-H522 lung 11.3% | A549/ATCC NSCLC 23.5% | 786-0 renal 18.6% | COLO 205 colon 28.8% | DU-145 prostate 22.9% | MDA-MB-231 breast 34% | SF-539 CNS 18.4% | UACC-257 melanoma 44.1% | M14 melanoma 15.9%
active: HOP-62 NSCLC 1.2% | NCI-H460 lung 6.41% | K-562 leukemia 9.34% | MALME-3M melanoma -15.2% | RXF 393 renal -21.2% | SF-268 CNS 5.68% | SF-295 CNS 3.01%

CCN(CC)CCN1C(=O)c2c(c3c4cccnc4[nH]c3c3ccc4ccccc4c23)C1=O
inactive: NCI-H23 lung 60.3% | NCI-H226 lung 79.4% | NCI-H322M lung 76.7% | HOP-62 NSCLC 38.4% | NCI-H460 lung 13.8% | HOP-92 NSCLC 91.9% | NCI-H522 lung 65.4% | A549/ATCC NSCLC 60% | 786-0 renal 60.9% | COLO 205 colon 72.1% | DU-145 prostate 54.7% | K-562 leukemia 18.7% | MALME-3M melanoma 86.7% | MDA-MB-231 breast 89.7% | RXF 393 renal 78.8% | SF-268 CNS 50.3% | SF-295 CNS 35.4% | SF-539 CNS 76.5% | UACC-257 melanoma 98.2% | M14 melanoma 61.1%

O=C(Nc1cccc(-c2nc(-c3ccc(NC(=O)c4cccs4)cc3Cl)no2)c1)Nc1ccc(NC(=O)C2CC2)c(C(F)(F)F)c1
active: NCI-H23 lung -49.8% | NCI-H226 lung -46.4% | NCI-H322M lung -5.29% | HOP-62 NSCLC -44% | NCI-H460 lung -56.9% | HOP-92 NSCLC -40% | NCI-H522 lung -34.5% | A549/ATCC NSCLC -27.7% | 786-0 renal -30.7% | COLO 205 colon -51.7% | DU-145 prostate -13.4% | K-562 leukemia -11.1% | MALME-3M melanoma -80.6% | MDA-MB-231 breast -58.2% | RXF 393 renal -83.7% | SF-268 CNS -33.8% | SF-295 CNS -63.1% | SF-539 CNS -85.4% | UACC-257 melanoma -32.2% | M14 melanoma -41.1%

CNC(=O)c1cc(Oc2ccc3nc(NC(=O)c4ccc(CN5CCCN(C)CC5)c(C(F)(F)F)c4)sc3c2)ccn1
inactive: NCI-H23 lung 23% | NCI-H226 lung 82.9% | NCI-H322M lung 32.2% | HOP-62 NSCLC 11.5% | HOP-92 NSCLC 37.7% | A549/ATCC NSCLC 39.9% | DU-145 prostate 40.2% | SF-268 CNS 58%
active: NCI-H460 lung 5.57% | NCI-H522 lung -56.6% | 786-0 renal -76.3% | COLO 205 colon -64.4% | K-562 leukemia -39.9% | MALME-3M melanoma -69.7% | MDA-MB-231 breast -21.9% | RXF 393 renal -46.4% | SF-295 CNS -34.8% | SF-539 CNS -82.5% | UACC-257 melanoma -88.4% | M14 melanoma -88%

COc1ccc(CCN2C(=O)/C(=C/c3nc(CO)cs3)SC2=S)cc1
inactive: NCI-H23 lung 86.7% | NCI-H226 lung 101% | NCI-H322M lung 95.7% | HOP-62 NSCLC 82.8% | NCI-H460 lung 102% | HOP-92 NSCLC 27.7% | NCI-H522 lung 35.9% | A549/ATCC NSCLC 95.3% | 786-0 renal 27.9% | COLO 205 colon 102% | DU-145 prostate 46.1% | K-562 leukemia 60.4% | MALME-3M melanoma 73.2% | MDA-MB-231 breast 53.2% | RXF 393 renal 51.1% | SF-268 CNS 94.8% | SF-295 CNS 101% | SF-539 CNS 11.2% | UACC-257 melanoma 91.2% | M14 melanoma 85.3%
